According to PubChem BioAssay (NCATS):
Several values for one entry are separate records, joined by “and”; a condition that tells them apart may be missing. Equal values may be shown once. Results filed as inconclusive are left out. More than one record can exist for a structure, and the calls need not agree. Values without a mark were called inactive. Activity calls are given as the source filed them. Calls follow the shape of the dose curve; as a rule, active = well fitted activation curve with a large enough effect; inconclusive = small, poorly fitted or top-dose-only effect; inactive = no such curve, though single readings can be large or run the other way.

These molecules were tested against Cellular tumor antigen p53 (Homo sapiens) (UniProt P04637) (assay: Primary qHTS for small molecule compounds that upregulate eGFP-tagged delta133p53alpha (in N-terminal) cells. (AID 2060322; also: nearly all actives have a fitted effect of over 75% in size;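 as to activation: cells pre-induced with doxycycline then dosed without doxycycline; series mostly up to about 56 µM; 0% = DMSO vehicle and 100% = reference activator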)). Settings: NCI-H358 eGFP-delta133p53alpha fluorescence, 24 h; activation: active compounds read high.
Description: Assay Development and Screening Technology
National Center for Advancing Translational Sciences (NCATS),
National Institute of Health (NIH), Rockville, Maryland
Cellular senescence (CS) is one of the hallmarks of aging and age-related diseases. Senescent cells are characterized by an irreversible growth arrest, an increase in senescence-associated beta-galactosidase (SA-beta-gal) activity and p16INK4a expression, an activation of the DNA damage response pathways, and the emergence of a senescence-associated secretory phenotype (SASP).
Delta133p53alpha, a human/primate-specific p53 protein isoform, delays or inhibits the induction of CS and SASP in various types of human cells, including progeria-derived fibroblasts, primary normal astrocytes, and CD8+ T lymphocytes. Induction of delta133p53alpha with small molecule compounds may provide therapeutic opportunities for inhibition of senescence/SASP-associated pathologies in progeria syndromes, astrocyte-mediated neuroprotection in neurodegenerative diseases, and possibly prevention and treatment of a wider range of senescence- and aging-associated diseases.
Here we report the development and validation of a cell-based quantitative high throughput screening (qHTS) assay in 1,536-well format. This qHTS assay uses the NCI-H358 cell line with doxycycline-inducible expression of enhanced green fluorescent protein (eGFP)-tagged delta133p53alpha, which allows efficient and highly quantitative measurement of the protein levels.
PROTOCOL TABLE (as described by Inglese J, Shamu CE and Guy RK. 2007)
SEQUENCE No. (e.g., 1, 2, 3, etc.); […] (e.g., Cells, Incubation, Reagent, etc.); VALUE; DESCRIPTION.
1; Cells; 4uL; 800 doxycycline treated cells / well in doxycycline-free media, 1536-well black, clear-bottom low base Aurora microplates.
2; Compounds; 23 nL; Kalypsis pin tool (Wako) equipped with 1536-well pin heads, 5-azacytidine positive control.
3; Incubation; 24 hr; 37C, 5% CO2; 95% relative humidity.
4; Aspiration; 1x; BioTek EL406 washer dispenser (Agilent).
5; Fixing; 3.5% paraformaldehyde, BioTek EL406 washer dispenser (Agilent).
6; Washing; 1x PBS; BioTek EL406 washer dispenser (Agilent).
7; Nuclei staining; 1:1000 dilution of Hoechst 33342 (Thermofisher), BioTek EL406 washer dispenser (Agilent).
8; Incubation; 20 min; in the dark at room temperature.
9; Washing; 2x, 1x PBS (ThermoFisher), BioTek EL406 washer dispenser (Agilent).
10; Reagent; 10 uL; 1x PBS per well, sealed with clear adhesive tape.
NOTES (numbers refer to sequence numbers above).
1. NCI-H358 cells expressing eGFP-tagged delta133p53alpha were grown in T75 culture flasks and treated with doxycycline for 24h, at 10 ng/ml for eGFP-D133p53a cells (N-terminal cell) and 100 ng/ml for D133p53a-eGFP cells (C-terminal cells). Cells were trypsinized, counted using a Counted 3 Automated Cell Counter (Thermo Fisher), and diluted to a concentration of 200,000 cells/ml. A Multidrop Combi Reagent Dispenser (ThermoFisher) was used to dispense 800 cells/well in […] of doxycycline-free media, into 1536-well black/clear bottom low base plates (AuroraMicroplates).
2. After plating cells, 23 nl of compound library, DMSO vehicle control or positive control (5-azacytidine) were transferred by Pin Tool (Wako). The plate map layout was the same for each plate: (column 1) non-doxycycline treated cells + DMSO vehicle control; (column 2) doxycycline treated cells + DMSO vehicle control baseline; (column 3) doxycycline treated cells + positive control 57.5 uM final concentration 5-azacytidine; (column 4) doxycycline treated cells + serial dilution of 5-azacytidine, 16-point 1:2 titration spanning 1.8 nM to […] final concentration; (columns 5-48) doxycycline treated cells + titration of library compounds.
3. Cells were incubated at 37 °C, 5 % CO2, 95% RH with breathable metal lid for 24h.
4-10. […] After two washes, 10 ul of 1X PBS (Thermo Fisher) was dispensed to each well. Clear adhesive plate seals (VWR) were applied and plates stored at 4 °C.
11. […]
Potency is read from the fitted curve at half-maximal effect.

Cellular tumor antigen p53 (Homo sapiens), sequence (P04637 whole entry, looked up): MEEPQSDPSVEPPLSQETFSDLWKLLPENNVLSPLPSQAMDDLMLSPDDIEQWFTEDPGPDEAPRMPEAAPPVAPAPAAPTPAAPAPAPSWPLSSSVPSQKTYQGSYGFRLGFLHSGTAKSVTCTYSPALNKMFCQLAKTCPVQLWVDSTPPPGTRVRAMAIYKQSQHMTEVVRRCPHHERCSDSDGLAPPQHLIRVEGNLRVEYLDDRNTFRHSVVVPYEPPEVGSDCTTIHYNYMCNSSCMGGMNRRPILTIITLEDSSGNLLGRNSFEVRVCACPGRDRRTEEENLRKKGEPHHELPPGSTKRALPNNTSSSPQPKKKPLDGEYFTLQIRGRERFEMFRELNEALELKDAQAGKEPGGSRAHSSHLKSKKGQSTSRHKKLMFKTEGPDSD

SMILES	activation	Potency
COc1ccc(CCn2nnnc2C2(c3ccc(C)cc3)CC2)cc1	-20.3%	
CC1(C)CC[C@]2(C(=O)O[C@@H]3O[C@H](CO)[C@@H](O)[C@H](O)[C@H]3O)CC[C@]3(C)C(=CCC4[C@@]5(C)CC[C@H](O[C@@H]6O[C@H](C(=O)O)[C@@H](O[C@@H]7O[C@H](CO)[C@@H](O)[C@H](O)[C@H]7O)[C@H](O)[C@H]6O)C(C)(C)C5CC[C@]43C)C2C1 (stereo partly specified)	-26.7%	
CN(CCCN1c2ccccc2CCc2ccccc21)CC(=O)c1ccc(Cl)cc1	-1.69%	
CN(C/C=C/C#CC(C)(C)C)Cc1cccc2ccccc12	-0.565%	
O=C(Nc1ccc(S(=O)(=O)Nc2nccs2)cc1)C(c1ccccc1)c1ccccc1	-2.86%	
C=C[C@H]1[C@H](O[C@@H]2O[C@H](CO)[C@@H](O)[C@H](O)[C@H]2O)OC=C(C(=O)OC)[C@H]1CCOC(=O)c1cc(O)c(O)c(O)c1	0%	
COc1cc(C)c(C(=O)Oc2cc(C)c(C(=O)Oc3cc(C)c(C(=O)NC(C)C(=O)O)c(O)c3)c(O[C@@H]3O[C@H](CO)[C@@H](O)[C@H](O)[C@H]3OC(C)=O)c2)c(OC)c1 (stereo partly specified)	-7.63%	
O=C(/C=C/c1ccc(O)c(O)c1)OC[C@H]1O[C@@H](OC2CCCCC2O)[C@H](O)[C@@H](O)[C@@H]1O (stereo partly specified)	-3.05%	
Oc1ccc(-c2cnc3ccc(NCc4ccco4)nn23)cc1		26.9 µM (active)
CC(O)COc1ccccc1 (stereo unspecified)	-13%	
O=C1NC(=O)C(=Cc2ccc3nccc(-c4ccncc4)c3c2)S1	3.34%	
C=C1CC2(C(=O)O)CC1CCC2C1(C)CCCC2(C)C(=O)OC(O)C21 (stereo unspecified)	-6.87%	
COc1cc(C(O)C(=O)O)ccc1O (stereo unspecified)	-11.9%	
Cc1cc(O)c2c(c1)C(=O)c1cc(O)cc(O)c1C2=O	-1.13% and -38%	
CCOC(=O)N1CCN([N+]([O-])=NOc2ccc([N+](=O)[O-])cc2C#N)CC1	12.2%	
C[C@@H]1CCN(C(=O)N2CCCC2)C[C@@H]1N(C)c1ncnc2[nH]ccc12	-10.7%	
CC1(C)SCCN(S(=O)(=O)c2ccc(Oc3ccncc3)cc2)[C@H]1C(=O)NO	20.3%	
O=C(CCCCCCC(=O)Nc1cccnc1)NO	50.9%	
CC(O)C/C=C/C=C/C(=O)OC1C=C2COC(=O)C2(O)C2(C)CCCC(C)(C)C12 (stereo unspecified)	5.34%	
CC1(C)CC[C@]2(C(=O)O)[C@H](O)C[C@]3(C)C(=CCC4[C@@]5(C)CC[C@H](O[C@@H]6O[C@H](CO[C@@H]7OC[C@H](O)[C@H](O)[C@H]7O[C@@H]7OC[C@@H](O)[C@H](O)[C@H]7O)[C@@H](O)[C@H](O)[C@H]6O[C@@H]6O[C@H](CO)[C@@H](O)[C@H](O)[C@H]6O)C(C)(C)C5CC[C@]43C)[C@@H]2C1 (stereo partly specified)	-17.6%	

SMILES	activation	Potency
COC1C(=O)CCC2(CO2)C1(O)C1(C)OC1CC=C(C)C (stereo unspecified)	-9.82%	
CC[C@H]1OC(=O)[C@H](C)[C@@H](O[C@H]2C[C@@](C)(OC)[C@@H](O)[C@H](C)O2)[C@H](C)[C@@H](O[C@@H]2O[C@H](C)C[C@H](N(C)C)[C@@H]2O)[C@](C)(OC)C[C@@H](C)C(=O)[C@H](C)[C@@H](O)[C@]1(C)O	-25.1%	
O=C1Nc2ccc(O)cc2O[C@H]1O[C@@H]1O[C@H](CO)[C@@H](O)[C@H](O)[C@H]1O	-16.8%	
CC1(C)CO[C@@H](CC(=O)O)CN1	-5.86%	
CC1=C(C)C(=O)OC(C(C)C2CCC3C4CC=C5CC(OC6OC(COC7OC(CO)C(O)C(O)C7O)C(O)C(O)C6O)CC(O)C5(C)C4CCC23C)C1 (stereo unspecified)	9.16%	
COC1=C(OC)C(=O)C(CC=C(C)CCC=C(C)CCC=C(C)CCC=C(C)CCC=C(C)CCC=C(C)CCC=C(C)CCC=C(C)CCC=C(C)CCC=C(C)C)=C(C)C1=O	0.831%	
CC(=Cc1ccccc1)C=C1SC(=S)N(CC(=O)O)C1=O	-1.94%	
C[C@]12C=C[C@@]3(CCC4[C@](C)(CO)CCC[C@@]4(C)C3CC1)C2 (stereo partly specified)	-5.36%	
COc1cc(N2CCC(N(C)C)CC2)ccc1Nc1ncc(Cl)c(Nc2ccccc2P(C)(C)=O)n1	-5.31%	2.69 µM (active)
CC1(C)CC[C@]2(C(=O)O)CC[C@]3(C)C(=CCC4[C@@]5(C)C[C@@H](O)[C@H](O)[C@@](C)(CO)C5[C@H](O)C[C@]43C)[C@@H]2C1 (stereo partly specified)	-19.8%	
O=C(NC1CCC1)c1ccc(C#Cc2cccc(F)c2)nc1	21.4%	
O=C(NCCN1CCN(c2cccc3ccc(O)cc23)CC1)c1ccc(F)cc1	-8.04%	
N#CC(CCCN1CCN(/N=C/c2cccnc2)CC1)(c1ccccc1)c1ccccc1	-7.16%	
CCCO[C@@H]1O[C@H](CO)[C@@H](O)[C@H](O)[C@H]1O[C@@H]1OC[C@@H](O)[C@H](O)[C@H]1O	-15.3%	
O=C(OOC(=O)c1ccccc1)c1ccccc1	-15.1%	
CC1(C)CC[C@]2(C(=O)O[C@@H]3O[C@H](CO)[C@@H](O)[C@H](O)[C@H]3O)CC[C@]3(C)C(=CCC4[C@@]5(C)CC[C@H](O[C@@H]6O[C@H](C(=O)O)[C@@H](O[C@@H]7O[C@H](CO)[C@@H](O)[C@H](O)[C@H]7O)[C@H](O)[C@H]6O[C@@H]6O[C@H](CO)[C@@H](O)[C@H](O)[C@H]6O)C(C)(C)C5CC[C@]43C)C2C1 (stereo partly specified)	-29.8%	
CC(=O)NCCc1c[nH]c2ccc(O)cc12	10.8%	
O=C(CCCCC(=O)Nc1c(I)cc(I)c(C(=O)O)c1I)Nc1c(I)cc(I)c(C(=O)O)c1I	2.82%	
COc1cc(N2CCC(N3CCN(C)CC3)CC2)ccc1Nc1ncc(Cl)c(Nc2ccccc2S(=O)(=O)C(C)C)n1	16.9%	30.1 µM (active)
